Holding throughout (set-up): scale not given: direction of the effect not stated beside the values
The target of experiment [1] is Protein translocase subunit SecA (Escherichia coli (strain K12)) (UniProt P10408). Put plainly: Assay to Identify E. coli SecA ATPase Inhibitors. The format is functional. The settings on record: 30 µM.
In experiment [2] the target is T1, Ubiquitin-activating enzyme e1, putative (Leishmania donovani (strain BPK282A1)) (UniProt E9BSI1).
T1 sequence (whole entry): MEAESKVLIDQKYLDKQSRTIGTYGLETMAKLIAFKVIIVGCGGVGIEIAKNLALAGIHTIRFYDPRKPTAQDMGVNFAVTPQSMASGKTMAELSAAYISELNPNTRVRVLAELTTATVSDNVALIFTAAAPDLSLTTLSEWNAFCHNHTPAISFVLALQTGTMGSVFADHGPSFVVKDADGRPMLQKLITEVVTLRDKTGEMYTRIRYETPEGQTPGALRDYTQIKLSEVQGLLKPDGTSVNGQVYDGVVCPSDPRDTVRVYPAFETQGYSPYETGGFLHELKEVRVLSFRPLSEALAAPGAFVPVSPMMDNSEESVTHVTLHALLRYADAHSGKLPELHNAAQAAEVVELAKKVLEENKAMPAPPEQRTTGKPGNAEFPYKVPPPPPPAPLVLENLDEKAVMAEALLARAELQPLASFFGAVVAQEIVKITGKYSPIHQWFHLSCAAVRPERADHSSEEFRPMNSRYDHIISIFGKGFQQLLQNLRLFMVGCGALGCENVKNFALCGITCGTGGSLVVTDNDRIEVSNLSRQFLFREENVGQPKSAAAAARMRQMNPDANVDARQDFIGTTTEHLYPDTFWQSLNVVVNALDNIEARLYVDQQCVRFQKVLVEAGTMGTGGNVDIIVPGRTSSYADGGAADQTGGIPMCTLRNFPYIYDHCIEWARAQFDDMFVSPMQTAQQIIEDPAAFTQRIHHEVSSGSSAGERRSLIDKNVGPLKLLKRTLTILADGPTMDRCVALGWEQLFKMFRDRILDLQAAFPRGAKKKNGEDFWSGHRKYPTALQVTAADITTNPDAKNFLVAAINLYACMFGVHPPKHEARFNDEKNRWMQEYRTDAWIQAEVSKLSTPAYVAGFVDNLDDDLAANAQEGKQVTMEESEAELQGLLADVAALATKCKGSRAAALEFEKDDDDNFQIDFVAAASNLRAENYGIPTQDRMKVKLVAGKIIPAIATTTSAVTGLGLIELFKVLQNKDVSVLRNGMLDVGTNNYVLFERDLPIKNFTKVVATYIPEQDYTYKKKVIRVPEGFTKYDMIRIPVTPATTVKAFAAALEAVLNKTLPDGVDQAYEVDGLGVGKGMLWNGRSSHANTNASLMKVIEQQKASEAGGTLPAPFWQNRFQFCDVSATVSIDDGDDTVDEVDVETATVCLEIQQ
Put plainly: Leishmania donovani Ubiquitin Activating Enzyme (LdE1). Format: functional. The settings on record: 30 µM.

Experiment [3] deals with AMP-activated protein kinase, AMPK (Homo sapiens) (UniProt P54646+O43741+P54619+Q9UGJ0+Q9Y478+Q13131+Q9UGI9). Put plainly: AMP-dependent Kinase enzyme assay. An in vitro enzyme assay that detects ADP turnover that is directly proportional to AMPK activity. This uses naive AMPK that is activated during the assay with MK-8722. The settings on record: 30 µM. Format: functional.

Experiment [4] deals with Sialic acid-binding Ig-like lectin 9 (Homo sapiens) (UniProt Q9Y336). Put plainly: Hs-Siglec9 ALPHAscreen SOP 20170721. The settings on record: 10 µM. For orientation: In Alpha technology, singlet oxygen from a donor bead excites a nearby acceptor bead.
Experiment [5] has as its system Trypanosoma cruzi. Put plainly: Trypanosoma cruzi phosphomannomutase and mannose-1-phosphate guanylyltransferase assay. The settings on record: 10 µM. The format is functional.
The target in experiment [6] is T2, Arginase-2, mitochondrial (Homo sapiens) (UniProt P78540).
T2 sequence (whole entry): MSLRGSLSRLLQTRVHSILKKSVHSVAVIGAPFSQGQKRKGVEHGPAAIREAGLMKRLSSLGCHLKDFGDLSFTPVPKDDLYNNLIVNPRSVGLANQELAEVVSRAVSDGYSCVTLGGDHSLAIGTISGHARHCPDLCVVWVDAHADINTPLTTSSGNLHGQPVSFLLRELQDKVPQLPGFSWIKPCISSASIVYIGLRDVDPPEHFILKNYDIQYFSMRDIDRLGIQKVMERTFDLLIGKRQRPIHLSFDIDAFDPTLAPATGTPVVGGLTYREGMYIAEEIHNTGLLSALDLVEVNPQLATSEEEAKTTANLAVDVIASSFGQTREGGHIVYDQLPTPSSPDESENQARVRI
Put plainly: in vitro enzyme assay to detect the production of urea directly proportional to the activity of Arginase II. Note: in the data most compounds retested in dose-response had high values. The format is functional. The settings on record: 33.3 µM.

The target in experiment [7] is T3, Proteasome subunit beta (Trypanosoma cruzi) (UniProt O96673).
T3 sequence (whole entry): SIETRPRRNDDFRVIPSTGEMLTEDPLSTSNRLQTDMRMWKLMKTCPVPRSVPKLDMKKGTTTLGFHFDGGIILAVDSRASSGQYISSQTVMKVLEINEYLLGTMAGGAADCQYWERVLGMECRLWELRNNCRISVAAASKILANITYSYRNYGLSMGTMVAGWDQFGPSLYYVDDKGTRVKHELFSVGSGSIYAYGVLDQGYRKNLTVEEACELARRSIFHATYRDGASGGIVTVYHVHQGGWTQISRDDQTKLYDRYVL
Put plainly: Trypanosoma cruzi proteasome chymotrypsin-like activity (TcProtChymo) assay. Note: in the data most compounds retested in dose-response had high values. The format is functional. The settings on record: 9.37 µM.

The species entered for experiment [8] is Homo sapiens. Put plainly: To identify inhibition of the IFN signalling (Jak-Stat) pathway via expression of an eGFP reporter gene under the control of an IFN-stimulated response element (ISRE) containing MxA promoter. The format is functional. The settings on record: 30 µM.
Experiment [9] deals with T4, Tyrosyl-tRNA synthetase, putative (Trypanosoma cruzi (strain CL Brener)) (UniProt Q4DSP6).
T4 sequence (whole entry): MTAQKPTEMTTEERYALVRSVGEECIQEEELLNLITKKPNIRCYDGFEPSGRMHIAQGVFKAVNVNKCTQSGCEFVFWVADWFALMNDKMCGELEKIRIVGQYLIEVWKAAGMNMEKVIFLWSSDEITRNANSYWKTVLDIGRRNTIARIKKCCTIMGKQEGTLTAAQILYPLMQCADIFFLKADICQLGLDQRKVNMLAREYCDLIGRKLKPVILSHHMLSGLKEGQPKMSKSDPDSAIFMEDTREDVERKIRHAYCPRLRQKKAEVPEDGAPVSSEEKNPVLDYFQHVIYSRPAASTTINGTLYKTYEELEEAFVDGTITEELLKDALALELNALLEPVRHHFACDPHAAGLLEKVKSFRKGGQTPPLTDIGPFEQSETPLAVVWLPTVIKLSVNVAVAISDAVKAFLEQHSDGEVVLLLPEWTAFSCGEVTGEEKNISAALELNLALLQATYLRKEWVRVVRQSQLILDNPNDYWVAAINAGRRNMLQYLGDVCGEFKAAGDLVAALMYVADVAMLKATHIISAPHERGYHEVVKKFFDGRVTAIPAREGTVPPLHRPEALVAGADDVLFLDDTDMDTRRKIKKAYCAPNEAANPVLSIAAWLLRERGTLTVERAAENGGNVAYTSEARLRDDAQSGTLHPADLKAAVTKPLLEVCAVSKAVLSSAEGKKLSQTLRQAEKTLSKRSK
Put plainly: Trypanosoma cruzi tyrosyl tRNA synthetase (TcYRS) _High Tyrosine SOP. Note: in the data most compounds retested in dose-response had high values. The format is functional. The settings on record: 30 µM.

Experiment [10] concerns the target T4, Tyrosyl-tRNA synthetase, putative (Trypanosoma cruzi (strain CL Brener)). Put plainly: Trypanosoma cruzi tyrosyl tRNA synthetase (TcYRS) SOP. Format: functional. The settings on record: 30 µM.
Experiment [11] concerns the target Chromo domain-containing protein 1 (Saccharomyces cerevisiae (strain ATCC 204508 / S288c) (Baker's yeast)) (UniProt P32657). Put plainly: ScCHD-1 Enzyme Inhibition Assay. Note: in the data most compounds retested in dose-response had high values. Format: functional. The settings on record: 30 µM.

For some of these results: Entries with a potency or affinity are not part of this list.

Chain of Sialic acid-binding Ig-like lectin 9 (Homo sapiens) (Q9Y336 whole entry): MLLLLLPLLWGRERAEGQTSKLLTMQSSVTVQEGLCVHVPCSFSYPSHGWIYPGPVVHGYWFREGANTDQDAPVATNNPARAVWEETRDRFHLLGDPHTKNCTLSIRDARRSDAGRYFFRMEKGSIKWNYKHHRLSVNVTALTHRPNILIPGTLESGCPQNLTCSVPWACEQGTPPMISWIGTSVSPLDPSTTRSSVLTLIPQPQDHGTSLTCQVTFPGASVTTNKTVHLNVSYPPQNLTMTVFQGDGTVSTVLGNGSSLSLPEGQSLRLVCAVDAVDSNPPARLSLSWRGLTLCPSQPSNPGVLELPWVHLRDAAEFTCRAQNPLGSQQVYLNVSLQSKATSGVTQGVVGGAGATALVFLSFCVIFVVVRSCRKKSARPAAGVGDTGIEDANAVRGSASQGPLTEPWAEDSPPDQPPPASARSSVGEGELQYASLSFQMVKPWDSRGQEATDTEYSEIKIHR
Chain of Protein translocase subunit SecA (Escherichia coli (strain K12)) (P10408 whole entry): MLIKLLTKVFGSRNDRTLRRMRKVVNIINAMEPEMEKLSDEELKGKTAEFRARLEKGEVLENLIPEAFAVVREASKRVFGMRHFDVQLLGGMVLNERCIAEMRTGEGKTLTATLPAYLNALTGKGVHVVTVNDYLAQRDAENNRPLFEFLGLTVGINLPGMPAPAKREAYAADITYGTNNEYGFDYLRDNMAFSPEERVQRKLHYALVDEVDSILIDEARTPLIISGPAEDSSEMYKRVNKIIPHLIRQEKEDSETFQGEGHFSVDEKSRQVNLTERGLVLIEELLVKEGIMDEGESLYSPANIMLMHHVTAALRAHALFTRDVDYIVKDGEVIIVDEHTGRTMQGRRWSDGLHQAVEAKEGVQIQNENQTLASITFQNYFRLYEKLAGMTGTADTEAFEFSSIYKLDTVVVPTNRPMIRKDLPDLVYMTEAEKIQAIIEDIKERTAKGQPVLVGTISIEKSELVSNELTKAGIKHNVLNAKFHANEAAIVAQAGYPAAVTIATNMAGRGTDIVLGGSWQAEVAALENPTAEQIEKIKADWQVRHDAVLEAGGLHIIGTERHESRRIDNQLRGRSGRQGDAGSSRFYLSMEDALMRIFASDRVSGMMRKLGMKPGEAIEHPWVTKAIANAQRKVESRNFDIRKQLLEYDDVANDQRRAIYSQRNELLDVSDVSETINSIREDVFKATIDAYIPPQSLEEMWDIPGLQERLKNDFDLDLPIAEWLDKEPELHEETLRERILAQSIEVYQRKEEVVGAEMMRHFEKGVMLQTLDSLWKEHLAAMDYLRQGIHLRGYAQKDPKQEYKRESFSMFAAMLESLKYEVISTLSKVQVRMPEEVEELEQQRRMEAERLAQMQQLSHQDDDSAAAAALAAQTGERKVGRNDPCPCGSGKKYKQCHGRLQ
Chain of Chromo domain-containing protein 1 (Saccharomyces cerevisiae (strain ATCC 204508 / S288c) (Baker's yeast)) (P32657 whole entry, the tested form may be a part): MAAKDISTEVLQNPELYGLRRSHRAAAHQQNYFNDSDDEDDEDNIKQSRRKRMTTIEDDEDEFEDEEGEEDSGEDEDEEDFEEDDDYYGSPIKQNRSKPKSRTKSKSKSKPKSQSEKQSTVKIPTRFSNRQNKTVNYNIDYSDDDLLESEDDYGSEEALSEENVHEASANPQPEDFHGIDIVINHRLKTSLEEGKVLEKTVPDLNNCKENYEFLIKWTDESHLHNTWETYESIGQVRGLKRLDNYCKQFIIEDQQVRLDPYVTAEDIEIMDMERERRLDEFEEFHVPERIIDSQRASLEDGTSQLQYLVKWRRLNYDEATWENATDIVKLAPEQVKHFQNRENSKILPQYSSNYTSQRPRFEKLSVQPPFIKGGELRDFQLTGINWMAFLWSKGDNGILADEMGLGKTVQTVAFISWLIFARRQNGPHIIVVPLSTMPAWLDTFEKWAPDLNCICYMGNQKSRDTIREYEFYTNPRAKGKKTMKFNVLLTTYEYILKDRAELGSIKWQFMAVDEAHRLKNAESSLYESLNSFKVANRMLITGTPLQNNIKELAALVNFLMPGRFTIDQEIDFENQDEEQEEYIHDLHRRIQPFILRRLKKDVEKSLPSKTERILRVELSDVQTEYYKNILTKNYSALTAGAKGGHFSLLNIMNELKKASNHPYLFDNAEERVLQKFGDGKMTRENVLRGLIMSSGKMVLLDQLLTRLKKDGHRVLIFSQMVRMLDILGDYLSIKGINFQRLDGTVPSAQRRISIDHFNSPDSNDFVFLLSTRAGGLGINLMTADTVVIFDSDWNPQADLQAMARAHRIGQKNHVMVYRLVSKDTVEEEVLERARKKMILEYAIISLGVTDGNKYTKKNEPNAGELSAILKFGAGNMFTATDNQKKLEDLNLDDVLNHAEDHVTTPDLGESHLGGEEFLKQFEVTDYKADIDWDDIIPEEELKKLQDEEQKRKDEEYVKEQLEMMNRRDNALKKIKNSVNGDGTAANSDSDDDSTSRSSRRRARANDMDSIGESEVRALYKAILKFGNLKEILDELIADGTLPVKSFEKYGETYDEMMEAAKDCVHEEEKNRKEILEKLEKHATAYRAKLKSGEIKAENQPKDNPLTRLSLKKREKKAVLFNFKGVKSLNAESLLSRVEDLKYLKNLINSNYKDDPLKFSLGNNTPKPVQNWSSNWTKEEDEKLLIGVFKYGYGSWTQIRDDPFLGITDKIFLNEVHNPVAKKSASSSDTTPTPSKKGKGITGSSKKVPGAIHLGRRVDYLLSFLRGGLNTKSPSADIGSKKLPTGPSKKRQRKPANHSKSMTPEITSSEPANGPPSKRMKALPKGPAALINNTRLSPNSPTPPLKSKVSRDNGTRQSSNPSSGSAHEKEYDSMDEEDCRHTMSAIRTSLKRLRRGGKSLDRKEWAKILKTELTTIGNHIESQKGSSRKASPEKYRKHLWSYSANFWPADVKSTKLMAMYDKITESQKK

Take `CC(C)(O)CN1CCN(C(=O)c2sccc2C2CC2)CC1`: the Percent Effect in [1] is -3.28%; in experiment [2], 6.33%; in [3] it was 9.46%; in [4] it was 2.31%; in experiment [5] it was -2.56%; in experiment [6], 4.09%. Also, the Percent Effect in experiment [7] is 4.97%; in experiment [8], 1.7%; in [9], 3.12%; in [10], 2.53%; in [11], -6.63%.
Consider `Cc1cnn(CC2CCCCN2C(=O)Cc2csc(C)n2)c1` (stereo not drawn), for which the Percent Effect in experiment [1] is -3.54%; in experiment [2] it was -3.8%; in experiment [3] it was 5.27%; in [4], 1.29%; in experiment [5], -5.64%; in experiment [6] it was -0.645%. In addition, the Percent Effect is 6.17% in experiment [7]; 13.6% in experiment [8]; 2.08% in [9]; -2.53% in experiment [10]; -19.5% in [11].
In the case of `O=C(c1cccnc1)N1CC[C@H](OCC2CC2)[C@@H]1Cc1cccnc1`, the Percent Effect was -0.924% in experiment [1]; 13.3% in experiment [2]; 5.44% in [3]; -0.245% in experiment [4]; -4.44% in experiment [5]; -43.2% in experiment [6]. The Percent Effect is 2.73% in experiment [7]; -15.6% in experiment [8]; 1.04% in experiment [9]; -10% in experiment [10]; -6.48% in experiment [11].
In the case of `O=C(c1ccsc1)N1CCc2c(CNc3ncccn3)n[nH]c2C1`, the Percent Effect in [1] was -4.87%; in experiment [2], 10.7%; in experiment [3], 4.32%; in experiment [4], 1.51%; in experiment [5], 6.95%; in [6], -44.6%. For the same compound, the Percent Effect in experiment [7] was 1.88%; in experiment [8] it was 9.05%; in experiment [9], -1.04%; in experiment [10], 7.5%; in experiment [11] it was -6.05%.
On to `Cc1nc(C2CCCN2Cc2nc(C)c(C)o2)no1` (stereo not drawn), for which the Percent Effect in [1] was -2.9%; in [2], 16.2%; in experiment [3] it was -2.94%; in [4] it was -1.49%; in [5] it was -1.95%; in experiment [6], 1.29%. The Percent Effect in experiment [7] was 4.49%; in [8], -3.4%; in experiment [9] it was 13.9%; in experiment [10], 25.6%; in [11] it was -5.47%.
With `CC(NC(=O)N(C)Cc1ccc(Cl)s1)c1ccccn1` (stereo not drawn), the Percent Effect was -2.39% in experiment [1]; 13.9% in experiment [2]; 9.06% in [3]; -0.224% in experiment [4]; 0.308% in [5]; 1.07% in experiment [6]. The Percent Effect in experiment [7] is 6.86%; in experiment [8], 14.4%; in experiment [9] it was 3.12%; in [10], 12.7%; in [11], -14.9%.
Take `CCCNC(=O)C(C)NC(=O)CCc1ccccc1Br` (stereo not drawn): the Percent Effect in [1] was 0.82%; in experiment [2] it was 4.17%; in experiment [3] it was 3.58%; in experiment [4], -5.62%; in experiment [5], -9.43%; in [6] it was 4.42%. Also, the Percent Effect was 16.5% in experiment [7]; 8.51% in experiment [8]; 0% in experiment [9]; 5.13% in experiment [10]; -1.03% in [11].
For the compound `Cc1nc(C(=O)N2CCCC2c2c(C)nn(C)c2C)ccc1C#N` (stereo not drawn), the Percent Effect in [1] was -5.64%; in experiment [2], -1.27%; in experiment [3] it was 7.49%; in experiment [4], 4.58%; in experiment [5], -2.36%; in experiment [6] it was 1.07%. In addition, the Percent Effect in experiment [7] was 16.1%; in [8], 4.46%; in [9], 0%; in experiment [10], 2.53%; in experiment [11] it was 10.7%.

These data come from ChEMBL document CHEMBL3988442, “University of Dundee, Small-Polar-MMV Screening Library” (2021).
